Experimental data reported in the supplement of paper PMC10849652.
Of roughly 7,900 targets only a part is listed; those with a hit were picked by preference. About 0.6% of all pairs of compound and target were hits.

Key:
Test in all cases: log2 fold change, soluble protein after heating vs DMSO (PISA); higher = thermal stabilisation; K562 cells, 10 uM, 30 min; active = over 0.2 and 3.5 SD of the protein, either way, in both replicates (recomputed)
[1] = compound: NC(=O)Nc1cc(-c2cccc(F)c2)sc1C(=O)N[C@H]1CCCNC1
Summary of the method: (§1)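 Thermal stability values are relative to control samples and come from duplicates. They are expressed as log2 fold changes. For measurement, K562 cells (2×10^6 cells/mL) received 10 μM compound for 30 min, and aliquots were heated for 3 min over 48°C-58°C, pooled, and extracted at 4°C in PBS with 0.5% NP-40. Soluble protein, the supernatant after 21,000xg for 90 min, was quantified by TMTpro 16plex LC-MS/MS with equalised channel sums.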

[2] = compound: NC(=O)c1cnc(N[C@@H]2CCCC[C@@H]2N)nc1Nc1cccc(-n2nccn2)c1
Summary of the method: as §1

[3] = compound: NC1(c2ccc(-c3nc4ccn5c(=O)[nH]nc5c4cc3-c3ccccc3)cc2)CCC1
Summary of the method: as §1

[4] = compound: NCC(=O)Nc1ccc(-n2nc(C(F)(F)F)cc2-c2ccc3c(ccc4ccccc43)c2)cc1
Summary of the method: as §1

[5] = compound: Nc1ccccc1NC(=O)c1ccc(CNC(=O)OCc2cccnc2)cc1 [entinostat]
Summary of the method: as §1

[6] = compound: O=C(CCCCCCC(=O)Nc1ccccc1)NO [vorinostat]
Summary of the method: as §1

[7] = compound: O=C(CCCCCCNC(=O)c1cnc(N(c2ccccc2)c2ccccc2Cl)nc1)NO [citarinostat]
Summary of the method: as §1

[8] = compound: O=C(O)c1ccc2c(c1)nc(Nc1cccc(Cl)c1)c1ccncc12 [silmitasertib]
Summary of the method: as §1

[9] = compound: O=C1NC(=O)C(c2cnc3ccccn23)=C1c1cn2c3c(cc(F)cc13)CN(C(=O)N1CCCCC1)CC2
Summary of the method: as §1

[10] = compound: c1cc(OCCN2CCCCC2)cc(-c2n[nH]c3ccc(-c4nnc[nH]4)cc23)c1
Summary of the method: as §1

[11] = compound: c1cn2cc(-c3ccc4cn[nH]c4c3)nc(Nc3ccc(N4CCOCC4)cc3)c2n1 [entospletinib]
Summary of the method: as §1

Measured: log2 fold change

ATG9A (UniProt Q7Z3C6)
inactive: [1] 0.019 | [2] 0 | [3] -0.262 | [4] 0.038 | [5] 0.008 | [6] 0.061 | [7] 0.059 | [8] -0.023 | [9] 0.019 | [10] -0.013 | [11] -0.025

ACP1 isoform 2 (UniProt P24666)
inactive: [1] 0.048 | [2] -0.018 | [3] -0.086 | [4] -0.041 | [5] 0.041 | [6] 0.159 | [7] 0.005 | [8] -0.005 | [9] -0.149 | [10] -0.044 | [11] 0.052

BDH2 (UniProt Q9BUT1)
Sequence of UniProt Q9BUT1 (Q9BUT1 whole entry, looked up): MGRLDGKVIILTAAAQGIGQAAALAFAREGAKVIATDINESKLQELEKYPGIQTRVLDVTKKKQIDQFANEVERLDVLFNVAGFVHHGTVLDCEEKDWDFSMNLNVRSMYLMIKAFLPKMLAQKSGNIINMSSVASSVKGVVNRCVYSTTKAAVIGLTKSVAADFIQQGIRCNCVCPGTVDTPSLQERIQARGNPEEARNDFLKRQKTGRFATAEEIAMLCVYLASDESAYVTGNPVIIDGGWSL
inactive: [1] -0.091 | [2] -0.086 | [3] -0.042 | [4] 0.009 | [5] 0.025 | [6] -0.03 | [8] 0.076

ALKBH5 (UniProt Q6P6C2)
Sequence of UniProt Q6P6C2 (Q6P6C2 whole entry, looked up): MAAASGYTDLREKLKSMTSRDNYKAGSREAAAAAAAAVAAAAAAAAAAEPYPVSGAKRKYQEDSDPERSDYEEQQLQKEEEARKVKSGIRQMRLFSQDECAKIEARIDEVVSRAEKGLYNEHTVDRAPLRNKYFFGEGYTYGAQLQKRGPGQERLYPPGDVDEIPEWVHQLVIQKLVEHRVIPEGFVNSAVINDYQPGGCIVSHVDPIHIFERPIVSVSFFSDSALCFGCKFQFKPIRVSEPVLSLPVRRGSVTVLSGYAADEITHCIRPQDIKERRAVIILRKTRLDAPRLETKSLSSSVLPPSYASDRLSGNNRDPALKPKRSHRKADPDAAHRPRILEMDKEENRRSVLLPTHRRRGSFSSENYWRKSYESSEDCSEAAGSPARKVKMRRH
inactive: [1] 0.031 | [2] -0.021 | [3] 0.102 | [4] 0.052 | [5] -0.076 | [6] 0.18 | [7] 0.109 | [8] 0.033 | [9] 0.076 | [10] 0.042 | [11] -0.03

APH1A (UniProt Q96BI3)
active: [4] 0.303
inactive: [1] -0.048 | [2] -0.201 | [3] -0.075 | [5] 0.014 | [6] -0.024 | [7] 0.055 | [8] 0.006 | [10] 0.085 | [11] -0.084

AIP (UniProt O00170)
inactive: [1] -0.004 | [2] 0.011 | [3] -0.128 | [4] 0.018 | [5] 0.084 | [6] 0.076 | [7] 0.105 | [8] 0.038 | [9] 0.031 | [10] 0.036 | [11] -0.031

ARHGAP4 isoform 2 (UniProt P98171)
inactive: [1] 0.197 | [2] -0.079 | [3] 0.021 | [4] -0.036 | [5] 0.081 | [7] 0.047 | [8] -0.043 | [10] -0.097 | [11] 0.003

ALG3 (UniProt Q92685)
Sequence of UniProt Q92685 (Q92685 whole entry, looked up): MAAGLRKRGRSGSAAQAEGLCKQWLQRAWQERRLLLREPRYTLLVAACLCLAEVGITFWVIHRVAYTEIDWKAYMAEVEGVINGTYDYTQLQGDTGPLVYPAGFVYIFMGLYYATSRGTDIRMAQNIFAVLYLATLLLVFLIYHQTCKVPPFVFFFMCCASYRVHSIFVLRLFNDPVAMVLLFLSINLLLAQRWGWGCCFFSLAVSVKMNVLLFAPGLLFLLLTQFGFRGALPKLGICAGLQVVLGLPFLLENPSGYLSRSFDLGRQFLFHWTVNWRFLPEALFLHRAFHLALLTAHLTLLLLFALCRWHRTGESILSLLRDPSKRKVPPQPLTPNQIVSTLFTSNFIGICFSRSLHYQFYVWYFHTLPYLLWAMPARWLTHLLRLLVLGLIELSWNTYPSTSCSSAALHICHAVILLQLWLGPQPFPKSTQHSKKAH
inactive: [1] -0.039 | [2] -0.037 | [3] -0.006 | [4] 0.045 | [5] 0.172 | [6] -0.046 | [7] -0.051 | [8] 0.034 | [9] -0.055 | [10] -0.027 | [11] 0.049

ACOX3 (UniProt O15254)
Sequence of UniProt O15254 (O15254 whole entry, looked up): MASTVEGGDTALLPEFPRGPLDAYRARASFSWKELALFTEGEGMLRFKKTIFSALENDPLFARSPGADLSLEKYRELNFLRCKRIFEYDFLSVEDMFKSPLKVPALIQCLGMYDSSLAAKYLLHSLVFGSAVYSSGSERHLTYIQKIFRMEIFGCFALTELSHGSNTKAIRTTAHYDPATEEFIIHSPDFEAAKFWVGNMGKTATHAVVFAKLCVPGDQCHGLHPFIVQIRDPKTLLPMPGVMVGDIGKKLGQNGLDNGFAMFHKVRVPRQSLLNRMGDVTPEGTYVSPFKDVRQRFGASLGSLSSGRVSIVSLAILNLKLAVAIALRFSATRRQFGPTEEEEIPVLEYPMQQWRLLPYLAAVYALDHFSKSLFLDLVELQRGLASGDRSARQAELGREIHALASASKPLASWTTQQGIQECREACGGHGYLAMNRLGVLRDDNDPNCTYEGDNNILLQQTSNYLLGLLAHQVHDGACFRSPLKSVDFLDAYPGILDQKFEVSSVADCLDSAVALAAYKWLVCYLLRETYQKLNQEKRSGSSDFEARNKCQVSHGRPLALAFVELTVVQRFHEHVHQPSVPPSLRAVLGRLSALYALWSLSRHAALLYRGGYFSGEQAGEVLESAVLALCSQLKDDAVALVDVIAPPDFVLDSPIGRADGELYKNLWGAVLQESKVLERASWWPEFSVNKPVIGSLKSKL
inactive: [1] -0.084 | [2] 0.004 | [3] -0.09 | [4] 0.16 | [5] 0.071 | [7] 0.287 | [8] -0.302 | [9] -0.022 | [10] -0.016 | [11] 0.056

AKR1C2 (UniProt P52895)
Sequence of UniProt P52895 (P52895 whole entry, looked up): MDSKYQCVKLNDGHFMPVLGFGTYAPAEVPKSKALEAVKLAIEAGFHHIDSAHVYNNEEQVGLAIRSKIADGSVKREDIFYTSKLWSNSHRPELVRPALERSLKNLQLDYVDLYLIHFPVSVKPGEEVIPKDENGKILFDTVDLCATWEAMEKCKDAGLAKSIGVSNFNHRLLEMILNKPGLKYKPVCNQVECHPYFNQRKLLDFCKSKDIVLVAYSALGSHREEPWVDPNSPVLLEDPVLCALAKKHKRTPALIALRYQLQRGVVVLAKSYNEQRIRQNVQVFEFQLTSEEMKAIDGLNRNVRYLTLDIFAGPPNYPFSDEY
inactive: [1] 0.133 | [2] -0.092 | [3] 0.206 | [4] -0.006 | [5] -0.129 | [6] 0.012 | [7] 0.018 | [8] 0.257 | [9] 0.079 | [10] -0.076 | [11] 0.071

ATP23 (UniProt Q9Y6H3)
inactive: [1] 0.014 | [2] 0.06 | [3] 0.002 | [4] -0.057 | [5] -0.012 | [6] 0.044 | [7] -0.012 | [8] -0.027 | [9] 0.02 | [10] -0.045 | [11] 0.077

AP4S1 (UniProt Q9Y587)
Sequence of UniProt Q9Y587 (Q9Y587 whole entry, looked up): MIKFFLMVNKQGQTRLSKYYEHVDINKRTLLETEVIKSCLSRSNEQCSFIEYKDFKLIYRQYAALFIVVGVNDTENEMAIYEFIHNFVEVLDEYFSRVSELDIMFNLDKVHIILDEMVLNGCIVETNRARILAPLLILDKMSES
inactive: [1] -0.014 | [2] 0.039 | [3] -0.11 | [4] 0.019 | [5] 0.062 | [7] 0.054 | [8] -0.005 | [9] -0.092 | [10] 0.015 | [11] 0.039

ATP1A1 (UniProt P05023)
inactive: [1] -0.055 | [2] 0.093 | [3] 0.116 | [4] 0.07 | [5] -0.04 | [6] 0.03 | [7] -0.003 | [8] -0.062 | [9] -0.077 | [10] 0.003 | [11] 0.002

ADAMTS5 (UniProt Q9UNA0)
Sequence of UniProt Q9UNA0 (Q9UNA0 whole entry, looked up): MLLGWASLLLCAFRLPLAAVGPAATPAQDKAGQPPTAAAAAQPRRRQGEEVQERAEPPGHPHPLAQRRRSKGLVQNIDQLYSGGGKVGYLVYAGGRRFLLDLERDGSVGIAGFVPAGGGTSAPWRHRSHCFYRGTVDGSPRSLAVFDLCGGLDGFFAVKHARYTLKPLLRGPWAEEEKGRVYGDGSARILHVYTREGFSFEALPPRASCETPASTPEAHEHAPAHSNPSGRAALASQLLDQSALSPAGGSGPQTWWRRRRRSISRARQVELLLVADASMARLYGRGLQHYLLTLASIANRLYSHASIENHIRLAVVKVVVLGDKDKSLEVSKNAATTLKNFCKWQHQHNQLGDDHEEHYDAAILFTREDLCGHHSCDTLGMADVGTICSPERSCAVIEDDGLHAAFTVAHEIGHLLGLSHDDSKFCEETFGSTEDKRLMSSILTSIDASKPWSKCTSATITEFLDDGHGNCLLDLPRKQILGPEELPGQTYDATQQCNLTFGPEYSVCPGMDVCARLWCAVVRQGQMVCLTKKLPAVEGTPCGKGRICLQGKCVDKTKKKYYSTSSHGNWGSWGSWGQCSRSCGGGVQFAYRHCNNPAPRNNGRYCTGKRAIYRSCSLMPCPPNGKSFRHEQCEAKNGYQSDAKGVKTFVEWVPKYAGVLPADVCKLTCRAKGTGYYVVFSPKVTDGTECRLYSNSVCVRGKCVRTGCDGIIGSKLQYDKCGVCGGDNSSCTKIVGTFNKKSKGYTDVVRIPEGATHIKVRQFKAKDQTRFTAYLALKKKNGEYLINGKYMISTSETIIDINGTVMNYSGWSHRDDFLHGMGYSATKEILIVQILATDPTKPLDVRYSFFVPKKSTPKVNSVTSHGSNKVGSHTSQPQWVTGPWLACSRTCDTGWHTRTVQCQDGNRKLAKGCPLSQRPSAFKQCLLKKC
inactive: [1] 0.026 | [2] -0.065 | [3] 0.074 | [4] -0.071 | [5] -0.08 | [6] 0.056 | [7] 0.074 | [8] -0.064 | [10] 0.051 | [11] -0.145

AP2A2 isoform 2 (UniProt O94973)
inactive: [1] -0.155 | [2] 0.052 | [3] -0.003 | [4] -0.013 | [5] 0.002 | [6] 0.034 | [7] -0.023 | [8] -0.016 | [9] -0.113 | [10] -0.156 | [11] 0.059

AMD1 (UniProt P17707)
inactive: [1] 0.043 | [2] -0.091 | [3] -0.074 | [4] -0.149 | [5] -0.038 | [6] -0.093 | [7] 0.007 | [8] 0.004 | [9] -0.007 | [10] -0.08 | [11] 0.045

ATOX1 (UniProt O00244)
Sequence of UniProt O00244 (O00244 whole entry, looked up): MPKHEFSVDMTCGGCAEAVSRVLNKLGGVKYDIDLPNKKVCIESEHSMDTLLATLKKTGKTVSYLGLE
inactive: [1] 0.175 | [2] 0.273 | [3] -0.032 | [4] 0.03 | [5] 0.081 | [6] -0.018 | [7] 0.091 | [8] -0.105 | [9] -0.081 | [10] -0.004 | [11] -0.005

ANK2 (UniProt Q01484)
inactive: [1] -0.146 | [2] -0.196 | [3] -0.183 | [4] -0.16 | [5] 0.001 | [6] 0.134 | [7] -0.104 | [8] -0.004 | [10] -0.019 | [11] 0.016

AFG1L (UniProt Q8WV93)
inactive: [1] -0.021 | [2] 0.008 | [3] 0.019 | [4] -0.178 | [5] 0.095 | [7] -0.004 | [8] 0.009 | [9] -0.009 | [10] -0.057 | [11] -0.029

BMP2K (UniProt Q9NSY1)
Sequence of UniProt Q9NSY1 (Q9NSY1 whole entry, looked up): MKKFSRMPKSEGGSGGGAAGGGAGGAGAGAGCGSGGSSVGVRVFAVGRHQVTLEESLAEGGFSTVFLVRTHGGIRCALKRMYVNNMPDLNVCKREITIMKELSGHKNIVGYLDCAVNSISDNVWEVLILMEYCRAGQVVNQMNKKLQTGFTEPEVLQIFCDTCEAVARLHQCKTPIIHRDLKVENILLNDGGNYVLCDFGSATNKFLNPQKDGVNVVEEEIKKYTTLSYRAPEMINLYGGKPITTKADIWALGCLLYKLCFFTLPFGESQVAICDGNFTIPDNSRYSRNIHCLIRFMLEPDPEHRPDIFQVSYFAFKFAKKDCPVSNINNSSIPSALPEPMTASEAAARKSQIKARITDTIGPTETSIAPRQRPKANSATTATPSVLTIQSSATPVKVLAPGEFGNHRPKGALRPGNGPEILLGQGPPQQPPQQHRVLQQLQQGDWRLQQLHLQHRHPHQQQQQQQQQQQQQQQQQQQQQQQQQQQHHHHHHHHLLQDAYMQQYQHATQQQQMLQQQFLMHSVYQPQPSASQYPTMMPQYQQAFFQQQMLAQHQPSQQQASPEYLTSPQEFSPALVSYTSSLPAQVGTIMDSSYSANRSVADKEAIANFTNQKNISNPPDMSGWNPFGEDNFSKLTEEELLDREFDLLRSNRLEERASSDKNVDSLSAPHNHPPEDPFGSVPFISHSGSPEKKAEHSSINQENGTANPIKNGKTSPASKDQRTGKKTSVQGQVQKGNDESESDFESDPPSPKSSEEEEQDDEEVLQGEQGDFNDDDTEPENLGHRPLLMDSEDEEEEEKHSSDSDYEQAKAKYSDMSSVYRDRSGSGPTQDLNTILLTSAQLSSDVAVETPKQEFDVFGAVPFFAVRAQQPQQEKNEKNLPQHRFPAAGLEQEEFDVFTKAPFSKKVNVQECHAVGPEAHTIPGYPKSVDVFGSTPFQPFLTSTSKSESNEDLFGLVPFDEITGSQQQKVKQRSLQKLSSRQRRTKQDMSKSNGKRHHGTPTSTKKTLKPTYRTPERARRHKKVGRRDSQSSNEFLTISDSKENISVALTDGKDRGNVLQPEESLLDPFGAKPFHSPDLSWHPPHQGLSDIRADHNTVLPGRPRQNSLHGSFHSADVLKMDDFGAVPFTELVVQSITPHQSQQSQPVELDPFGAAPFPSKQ
inactive: [1] 0.297 | [2] 0.076 | [3] 0.035 | [4] -0.007 | [5] -0.037 | [6] -0.078 | [7] -0.053 | [8] 0.031 | [9] 0.291 | [10] 0.241 | [11] 0.157

ADK (UniProt P55263)
inactive: [1] -0.071 | [2] 0.07 | [3] 0.12 | [4] -0.04 | [5] -0.087 | [6] -0.044 | [7] -0.02 | [8] 0.011 | [9] 0.232 | [10] 0.158 | [11] 0.082

AP2M1 (UniProt C9JTK4)
inactive: [1] -0.07 | [2] -0.149 | [3] -0.111 | [4] -0.261 | [5] 0.043 | [7] -0.132 | [8] 0.116 | [9] -0.267 | [10] 0.024 | [11] 0.047

ACSM3 (UniProt Q53FZ2)
inactive: [1] 0.017 | [2] 0 | [3] 0.021 | [4] -0.125 | [5] 0.009 | [6] 0.122 | [7] 0.122 | [8] 0.06 | [9] -0.134 | [10] -0.094 | [11] -0.004

AARSD1 isoform 3 (UniProt Q9BTE6)
inactive: [1] -0.051 | [2] -0.008 | [4] -0.04 | [5] 0.054 | [6] -0.113 | [7] 0.033 | [8] 0.046 | [9] 0.008 | [10] 0.011 | [11] -0.066
active: [3] -0.214

ATP11A (UniProt P98196)
inactive: [1] -0.034 | [2] 0.065 | [3] -0.001 | [4] -0.054 | [5] -0.025 | [6] -0.08 | [7] -0.154 | [8] 0.065 | [9] -0.024 | [11] 0.158
active: [10] -0.32

APAF1 (UniProt O14727)
inactive: [1] 0.016 | [2] 0.033 | [3] -0.116 | [4] -0.104 | [5] 0.031 | [6] 0.048 | [7] 0.093 | [8] -0.116 | [9] -0.062 | [10] -0.016 | [11] -0.099

APOBEC3G (UniProt Q9HC16)
inactive: [1] 0.046 | [2] 0.149 | [3] 0.061 | [4] -0.027 | [5] 0.026 | [7] 0.125 | [8] 0.116 | [9] 0.202 | [10] -0.013 | [11] 0.126

ALDH2 (UniProt P05091)
Sequence of UniProt P05091 (P05091 whole entry, looked up): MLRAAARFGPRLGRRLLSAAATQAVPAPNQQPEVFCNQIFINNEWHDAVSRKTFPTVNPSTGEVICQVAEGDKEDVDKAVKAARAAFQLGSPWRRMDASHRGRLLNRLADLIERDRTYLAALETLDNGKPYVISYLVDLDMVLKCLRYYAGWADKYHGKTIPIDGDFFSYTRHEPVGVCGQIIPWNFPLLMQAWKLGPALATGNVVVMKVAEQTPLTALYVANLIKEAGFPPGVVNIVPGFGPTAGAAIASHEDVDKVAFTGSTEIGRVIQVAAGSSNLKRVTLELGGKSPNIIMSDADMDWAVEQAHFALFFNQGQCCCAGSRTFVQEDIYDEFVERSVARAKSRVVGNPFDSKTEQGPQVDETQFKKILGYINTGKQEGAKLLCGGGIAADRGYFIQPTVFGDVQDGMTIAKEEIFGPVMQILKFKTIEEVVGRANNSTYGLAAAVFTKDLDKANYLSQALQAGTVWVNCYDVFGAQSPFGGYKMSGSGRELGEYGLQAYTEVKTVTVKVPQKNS
inactive: [1] 0.012 | [2] -0.039 | [3] -0.046 | [4] -0.016 | [5] -0.007 | [7] 0.043 | [8] -0.038 | [9] -0.001 | [10] -0.023 | [11] -0.025
active: [6] 0.216
